Hits are enriched below; roughly 5.2% of the tested compounds scored in any of these assays.
PostGolgi ctrl – growth inhibition of yeast control strain, primary screen, counter-screen for post-Golgi transport modulator project; inhibition, % at 10 µM; AID 738, 2007; 5% of 98,000 active; efflux-deficient yeast background strain, growth absorbance A615, 16 h
Candida biofilm – clotrimazole potentiators killing Candida biofilms, primary screen, with clotrimazole, Alamar Blue; 0.14% of 85,000 active; inhibition, % at 6 µM; C. albicans biofilm + clotrimazole;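 active = inhibition above 20%; inactive = inhibition below 20%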;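 note: preformed 24 hr biofilms exposed to compound for 48 hr; 0% = biofilm without compound and 100% = blank killed by clotrimazole plus chlorhexidine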
EphB4 ephrin blk – EphB4-ephrin-B2 interaction antagonists, primary screen, biochemical, TNYL-RAW peptide probe, fluorescence polarization. 0.15% of 97,000 active. AID 720, 2007. EphB4 LBD / TNYL-RAW-Alexa532 peptide. inhibition, % at 7 µM. Ephrin type-B receptor 4 (Homo sapiens), P54760;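 active = inhibition above the screen-wide mean inhibition plus 3 SD, cut at about 15% in these data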;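 note: 0% = DMSO wells and 100% = excess unlabeled TNYL-RAW peptide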
PostGolgi yeast – phenotypic screen on post-Golgi transport, primary screen | inhibition, % at 10 µM | 0.9% of 98,000 active | post-Golgi transport phenotypic cell assay | AID 739, 2007;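 note: yeast cells grown in 1536-well plates; yeast grown about 18 h at 30C before absorbance read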
* = called active by the depositor; . = no result given. Cut-off read from the data, not from the text of the source, unless noted: active = inhibition above about 30%; inactive = the rest.

SMILES	PostGolgi ctrl	Candida biofilm	EphB4 ephrin blk	PostGolgi yeast
Cc1ccc(C(O)P(=O)(OC2CCCCC2)OC2CCCCC2)cc1 (stereo not drawn)	40*	8	2	22
Cn1c2ccccc2c2ncn(CCC3=CCCCC3)c(=O)c21	34*	9	-8	-4
NS(=O)(=O)c1ccc(CCNc2cc(=O)n(Cc3ccc(F)cc3)c(=O)[nH]2)cc1	-1	6	.	0
N#CCC(CNc1ncc(C(F)(F)F)cc1Cl)OC(=O)c1cccc([N+](=O)[O-])c1 (stereo not drawn)	23	.	-5	3
COc1ccccc1N1CCN(C(=O)COc2ccc(Cl)cc2Br)CC1	68*	8	-2	5
CCC1CCCCN1C1Sc2ccc(C(=O)OC)cc2NC1=O (stereo not drawn)	40*	.	4	8
CCc1ccc(CNC(=O)c2cc3c(C)nc4ccccc4c3o2)cc1	29	4	4	-1
COc1ccc(OC)c(NC(=O)c2nnn(Cc3ccccc3C)c2N)c1	34*	.	-6	-10
CCC(=O)Nc1sc2c(c1C(N)=O)CCC2	31*	5	-1	3
COc1ccc(S(=O)(=O)Nc2nc3ccccc3s2)cc1OC	6	4	4	1
COc1cnc(SCc2c(Cl)cccc2Cl)nc1Cl	34*	.	-7	17
CCCNC(=O)c1ccc2c(c1)C1C3CCC(C3)C1C(c1ccccc1)N2 (stereo not drawn)	36*	.	6	-3
CCCCCc1nc2c(=O)n(C)c3ccccc3c2o1	8	9	-8	-7
COc1ccc(S(=O)(=O)Nc2ccc(S(=O)(=O)N3CCOCC3)cc2)cc1C	36*	2	-3	-3
O=C(NCc1ccccn1)C1CCN(S(=O)(=O)c2ccccc2)CC1	13	7	8	-7
CC1CCCCC1n1c(=S)[nH]c2ccccc2c1=O (stereo not drawn)	53*	5	0	7
O=C(CSc1nc2c(sc3ccccc32)c(=O)n1Cc1ccccc1)NCC1CCCO1 (stereo not drawn)	5	-2	-1	-2
COc1cccc(C(=O)N(Cc2nc(-c3ccc(C)cc3)no2)C(C)C)c1	15	6	-7	1
COc1ccccc1NC(=O)C(NC(=O)OC(C)(C)C)C(C)OCc1ccccc1 (stereo not drawn)	18	.	-11	2
Cc1ccc(OCCn2cc(C(=S)N3CCCC3)c3ccccc32)cc1C	31*	.	-9	-6
CSc1nc(C)cc(-n2ccc(=O)[nH]c2=O)n1	11	4	.	11
COCC(=O)Nc1ccc(C)c(Cl)c1	-3	5	2	17
CC(=NC1CCCC1)c1c(C)[nH]n(-c2nc3ccccc3s2)c1=O	12	5	8	14
NC(=O)c1cc(-c2ccccc2)nc(N2CCCCCC2)n1	37*	-1	-4	18
Cc1ccc2nc(N3C(=O)C(O)=C(C(=O)c4cc5ccccc5o4)C3c3cccs3)sc2c1 (stereo not drawn)	6	.	9	-7
SMILES	PostGolgi ctrl	Candida biofilm	EphB4 ephrin blk	PostGolgi yeast
CC(=O)N(C)c1ccc(OCC(O)Cn2c3ccc(Cl)cc3c3cc(Cl)ccc32)cc1 (stereo not drawn)	57*	.	-9	73*
CN(C)c1nccc(Nc2ccccc2)c1C#N	1	8	16*	-4
O=C1N=C(N2CCCCC2)SC1=C1CCCCC1	2	5	2	5
CCNc1nc(CC)nc2c1oc1ccccc12	5	1	0	-12
Cc1ccc(C(=O)C(OC(=O)CNC(=O)c2ccc(Cl)cc2)c2ccccc2)cc1 (stereo not drawn)	-5	.	1	0
CCOc1cccc(-c2nn3c(-c4ccco4)nnc3s2)c1	43*	6	-7	5
CC12CN(S(=O)(=O)c3ccccc3)CC(C)(CN(S(=O)(=O)c3ccccc3)C1)C2	13	1	-5	0
CCOc1ccc(N(C(C)C(=O)NCc2ccco2)S(C)(=O)=O)cc1 (stereo not drawn)	0	5	4	5
Cc1cc(NC(=O)CC(CN(C)S(=O)(=O)c2ccccc2)c2ccccc2)no1 (stereo not drawn)	-1	1	.	10
CN(C)c1ccc2c(c1)OC(N)=C(C#N)C2c1cccc(F)c1 (stereo not drawn)	37*	3	.	-3
CCCCn1c(=O)c(-c2ccccc2)c(O)c2ccccc21	32*	7	-4	19
CCC(CC)NC(=O)Cc1ccccc1OC	1	8	-9	2
CCOC(=O)c1c(C)sc2c1N(C(=O)CN1CCOCC1)c1cc(Cl)ccc1S2	54*	6	-4	-9
COC(=O)/C(=C1/Oc2cc(C)oc(=O)c2S1)C(F)(F)F	78*	.	.	5
CC(=O)N(CCC(Cc1ccccc1)c1ccc2c(c1)OCO2)Cc1ccc(Cl)cc1 (stereo not drawn)	36*	.	-3	-3
